Assay outcomes (PubChem)
Rows were chosen to be rich in hits. Some 21% of all compounds tested hit in one or more screens of this group.
Shiga toxin inh: Shiga toxin inhibition; actives 9.2% (n = 290,000); inhibition, % at 38.7 µM; AID 2315; Vero cells, Shiga toxin protein synthesis inhibition reporter; in the data active = inhibition mostly above about 28%, no sharp cut-off; inactive = mostly below about 43%; note: 0% is about no effect
CHX counter: counter-screen hit for Shiga toxin inhibitors, cycloheximide; cell reporter, cycloheximide protein synthesis inhibition counterscreen; AID 2314; max response, %; actives 12% (n = 300,000); in the data active = max response mostly above about 13%, no sharp cut-off; inactive = mostly below about 14%; note: read at 38.3 µM for the half of the compounds with a filed dose; 0% is about no effect
NS1 inh: inhibitors of influenza NS1 protein function; actives 0.4% (n = 270,000); AID 2326; Potency, µM (series often up to 46.1 µM), without a hit: top-dose activity, positive = more growth; note: potency is the fitted concentration of half-maximal effect; actives are rising curves; nearly all actives have a fitted effect of over 50% in size
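Compounds were scored for reversing the slow growth caused by influenza A NS1 in S. cerevisiae, measured by optical density at 600 nm. Assay medium contained 2% galactose at pH 6.0; NS1-free yeast of the same strain were the positive control.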
SARS PLP yeast: blocks SARS-CoV papain-like protease in a yeast assay; S. cerevisiae expressing SARS-CoV PLpro, growth rescue; Potency, µM (titrated, usually from 32.9 µM), inactives show at the top dose activity, positive = growth rescue, usual class: activators; actives 0.19% (n = 330,000); AID 485353; note: potency is the fitted concentration of half-maximal effect; 0% is about no effect; nearly all actives have a fitted effect of over 55% in size
Pf growth 96h: P. falciparum growth inhibition at 96 hour, primary screen for plastid delayed-death inhibitors | P. falciparum luciferase reporter growth, 96 h | Potency, µM (top dose mostly 28.7 µM), inactives show top-dose activity change, negative = inhibition, usual class: inhibitors | actives 6.9% (n = 320,000) | AID 504834; active = well fitted inhibition curve with a large enough effect; inconclusive = small, poorly fitted or top-dose-only effect, or another doubt; inactive = no such curve, though single readings can be large or run the other way; note: potency is the fitted concentration of half-maximal effect; % is set by controls: 0 for no effect and ±100 for the full control effect
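Readout is luminescence from an integrated firefly luciferase in P. falciparum. Red cells, 2% hematocrit and 0.05% parasitemia final, were cultured with compound through two parasite generations (96 hours) at 37 C, 5% CO2.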
Pf growth 48h: P. falciparum growth inhibition at 48 hours (one generation); P. falciparum luciferase growth in erythrocytes, 48 h; Potency, µM (series often up to 28.7 µM), without a hit: at the highest dose activity change, negative = inhibition, hits mostly inhibitors; actives 5.9% (n = 310,000); AID 504832; active = well fitted inhibition curve with a large enough effect; inconclusive = small, poorly fitted or top-dose-only effect, or another doubt; inactive = no such curve, though single readings can be large or run the other way; note: potency is the fitted concentration of half-maximal effect; % is set by controls: 0 for no effect and ±100 for the full control effect
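Growth was read as firefly luciferase luminescence after a 48 h, 37 C, 5% CO2 exposure of compounds to reporter-bearing P. falciparum cultures (0.1% parasitemia, 2% hematocrit final) in Albumax-supplemented RPMI 1640.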
* = called active by the depositor; i = inactive; ? = inconclusive; nt = no result given; + = active, no number; [ ] = another dose, or the depositor's remark. Unless noted, calls come from the whole dose curve.

SMILES	Shiga toxin inh	CHX counter	NS1 inh	SARS PLP yeast	Pf growth 96h	Pf growth 48h
O=C(NC1CCCC1)C1CC(c2ccc(F)cc2)=NO1 (configuration not stated)	69*	42*	-19%	-2%	?	9%
CCOc1ccc(/C=C/C(=O)Nc2ccccc2C(F)(F)F)cc1	38*	36*	-4%	4%	-23%	47%
C=C(C)C(O)Cc1c(OC)ccc(C(=O)/C=C/c2ccc(O)cc2)c1O (configuration not stated)	nt	nt	nt	-15%	nt	nt
COC(=O)c1ccccc1NC(=O)c1ccc(COc2ccccc2)o1	4	-2	-14%	nt	13%	5%
O=C(Nc1ccc(F)cc1)c1nsc(Cl)c1Cl	68*	29*	2%	-7%	i	?
Cc1ccc(NC(=S)N/N=C/c2ccc([N+](=O)[O-])s2)cc1	+	47*	-37%	-127%	31%	9.3µM*
COc1ccc(C(=O)Nc2ccccc2C(=O)NC(Cc2ccc(O)cc2)C(=O)NNC(=O)c2ccncc2)cc1 (configuration not stated)	23	9	nt	1%	151%	12µM*
COC(=O)c1ccc(COC(=O)c2cc3ccccc3oc2=O)cc1	24	11*	-12%	7%	?	10%
CCC(=O)Nc1cccc(-c2nnc(SCC(=O)c3ccccc3)n2C)c1	81*	36*	-4%	7%	-23%	95%
O=C(/C=C/c1c(Cl)cccc1Cl)n1cccn1	14	9.8*	-26%	-41%	-14%	4%
CC(=O)c1sc(NC(=O)CSCc2c(C)noc2C)nc1-c1ccccc1	nt	nt	nt	-2%	?	10µM*
O=C(NCCCc1nc2ccccc2[nH]1)c1ccco1	3	6	6%	4%	9.3µM*	27%
c1ccc(Cc2nc(-c3ccccn3)no2)cc1	94*	50*	-29%	-2%	0%[5.75 µM]	150%
COc1ccc(NC(=O)CCc2nnc3ccc(N4CCC5(CC4)OCCO5)nn23)cc1	-14	1	3%	1%	49%	11%
S=C1NCN(C2CCCCC2)CN1c1ccccc1	-10	-3	3%	0%	19%	-27%
CN(Cc1cccc(F)c1)C(=O)c1ccc(S(=O)(=O)N2CCCCCC2)cc1	nt	nt	nt	-30%	nt	nt
O=C(NCc1ccc(Cl)cc1)c1cnn2ccccc12	80*	56*	-57%	-8%	1%	nt
NCC[C@H](O)C(=O)N[C@@H]1C[C@H](N)[C@@H](O[C@H]2O[C@H](CN)CC[C@H]2N)[C@H](O)[C@H]1O[C@H]1O[C@H](CO)[C@@H](O)[C@H](N)[C@H]1O	nt	nt	nt	nt	-17%	-5%
O=S(=O)(c1ccc(F)cc1)N1CCN(c2nc(-c3cccnc3)nc3ccccc23)CC1	nt	nt	nt	-4%	10µM*	9.3µM*
Cc1nnc(SCC(=O)Nc2cccc(Cl)c2)n1CC1CCCO1 (configuration not stated)	13	-3	11%	2%	-19%	17%
COc1cc2c3nnc(-c4ccc(F)cc4)c-3cn(Cc3cccc(C)c3)c2cc1OC	-10	-3	23%	0%	0.47µM*	0.59µM*
Cc1ccc(O)c(CN2CCN(c3ccccc3)CC2)c1	11	-2	-6%	-1%	90%	2.6µM*
O=C1OCCC1Sc1nc2ccccc2n1-c1ccccc1 (configuration not stated)	-11	-4	-6%	2%	12µM*	nt
CCOC(=O)c1cnn(-c2nc(OCC)cc(OCC)n2)c1C	-6	0	-23%	0%	?	?
CN1CCc2c(sc3nc(SCC(N)=O)n(-c4ccc(Cl)cc4)c(=O)c23)C1	-4	-1	7%	0%	?	29%[0.00184 µM]
SMILES	Shiga toxin inh	CHX counter	NS1 inh	SARS PLP yeast	Pf growth 96h	Pf growth 48h
CCN(CCNC(=O)C1CCN(Cc2nc(-c3ccc(Cl)cc3)oc2C)CC1)c1ccccc1	-5	2	-5%	-3%	46%	?
COc1ccc(CC(=O)NNc2ncnc3c2cnn3-c2ccccc2)cc1	17	-3	-5%	7%	45%	16%
N#Cc1cc2c(nc1SC1CC(=O)N(c3ccccc3)C1=O)CCC2 (configuration not stated)	115*	83*	7%	3%	403%	316%
Cc1nc(NC(=O)C2CC2)sc1C(=O)Nc1ccccc1Cl	19	33*	-2%	-5%	-13%	83%
Cc1cc(=O)cc(C)n1-c1ccc(F)cc1F	-6	10	nt	1%	6%	12%
Cc1nn(-c2ccc(C(=O)N3CCN(S(=O)(=O)c4ccccc4C(F)(F)F)CC3)cc2)c(C)c1Cl	nt	nt	nt	3%	?	13µM*
Cc1nn(C)c(C)c1C1C(C#N)=C(N)OC2=C1C(=O)CCC2 (configuration not stated)	15	-2	19%	-2%	0%	-3%
Cc1ccc(-c2nc(CN(C)C)cc(CN(C)C)c2O)cc1	17	1	-7%	-3%	?	6.6µM*
O=C(/C=C/c1ccccc1)CC(O)(c1ccccc1)C(F)(F)F (configuration not stated)	-30	-2	-205%	-33%	?	nt
O=C(NCCc1csc(-c2ccccc2)n1)c1cccs1	-15	13*	-23%	-8%	1%	-18%
Cc1cc(Nc2cccc(Cl)c2)c2ccccc2n1	-6	1	-23%	1%	8%	?
Cc1nn(C)c(C(=O)NNC(=S)Nc2ccc(Cl)cc2)c1[N+](=O)[O-]	-1	12	-12%	2%	49%	7%
O=C(/C=C/c1cccc(F)c1)c1ccc(N2CCOCC2)cc1	99*	50*	0%	0%	-8%	241%
Cc1ccc(N2CC(C(=O)Nc3ccc(S(=O)(=O)Nc4ncccn4)cc3)CC2=O)cc1C (configuration not stated)	17	-6	-6%	2%	31%	13%
O=C(NCc1ccccn1)C(C(=O)c1cccc([N+](=O)[O-])c1)n1cc(Cl)ccc1=O (configuration not stated)	25	12	-1%	-1%	41%	8%
COc1cccc(OCc2cc(C(=O)NCC3CCCCC3)no2)c1	38*	35*	-10%	-10%	12µM*	20%
Clc1ccccc1Cl	nt	nt	nt	nt	16%	-3%
c1ccc(OCCCCn2cnc3ccccc32)cc1	14	6	-21%	-1%	-25%	-9%
O=C(NC(=S)Nn1cnnc1)c1ccccc1Cl	13	1	-1%	2%	-3%	8%
CCOc1ccc2oc(C(=O)Nc3ccc4c(c3)OCO4)c(C)c2c1	106*	25*	-6%	-11%	89%	91%
Cc1cc(C)n(CC(=O)N/N=C/c2ccc3c(c2)OCO3)n1	12	1	7%	18%	3.7µM*	32%
